Laboratory results taken from the supplement of paper PMC10849652.
The full data set covers some 7,900 targets. This sample favours those with a hit. About 0.6% of all pairs of compound and target were hits.

The targets below were run with NCC(=O)Nc1ccc(-n2nc(C(F)(F)F)cc2-c2ccc3c(ccc4ccccc43)c2)cc1 (assay: log2 fold change, soluble protein after heating vs DMSO (PISA); higher = thermal stabilisation; K562 cells, 10 uM, 30 min; active = over 0.2 and 3.5 SD of the protein, either way, in both replicates (recomputed)).
Procedure, shortened: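 Values are thermal stability changes relative to control samples and are taken from duplicates. They are stated as log2 fold changes. Before quantification by TMTpro 16plex LC-MS/MS with equalised channel sums, K562 cells at 2×10^6 cells/mL were treated with 10 μM compound for 30 min, heated in aliquots for 3 min across 48°C-58°C, pooled, extracted in PBS with 0.5% NP-40 at 4°C, and centrifuged at 21,000xg for 90 min to give the soluble supernatant.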

Sequence of UniProt Q12905 (Q12905 whole entry, looked up): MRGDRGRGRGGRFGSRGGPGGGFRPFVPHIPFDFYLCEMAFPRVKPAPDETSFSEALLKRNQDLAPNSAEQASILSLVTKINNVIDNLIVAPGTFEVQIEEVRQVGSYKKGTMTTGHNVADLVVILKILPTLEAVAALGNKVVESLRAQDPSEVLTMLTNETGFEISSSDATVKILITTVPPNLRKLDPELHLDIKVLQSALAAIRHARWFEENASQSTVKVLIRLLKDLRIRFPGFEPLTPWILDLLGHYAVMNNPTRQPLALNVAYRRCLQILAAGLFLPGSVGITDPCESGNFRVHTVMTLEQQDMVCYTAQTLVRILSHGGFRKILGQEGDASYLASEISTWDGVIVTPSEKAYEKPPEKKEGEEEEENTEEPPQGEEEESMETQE
Sequence of UniProt O60333 (O60333 whole entry, looked up): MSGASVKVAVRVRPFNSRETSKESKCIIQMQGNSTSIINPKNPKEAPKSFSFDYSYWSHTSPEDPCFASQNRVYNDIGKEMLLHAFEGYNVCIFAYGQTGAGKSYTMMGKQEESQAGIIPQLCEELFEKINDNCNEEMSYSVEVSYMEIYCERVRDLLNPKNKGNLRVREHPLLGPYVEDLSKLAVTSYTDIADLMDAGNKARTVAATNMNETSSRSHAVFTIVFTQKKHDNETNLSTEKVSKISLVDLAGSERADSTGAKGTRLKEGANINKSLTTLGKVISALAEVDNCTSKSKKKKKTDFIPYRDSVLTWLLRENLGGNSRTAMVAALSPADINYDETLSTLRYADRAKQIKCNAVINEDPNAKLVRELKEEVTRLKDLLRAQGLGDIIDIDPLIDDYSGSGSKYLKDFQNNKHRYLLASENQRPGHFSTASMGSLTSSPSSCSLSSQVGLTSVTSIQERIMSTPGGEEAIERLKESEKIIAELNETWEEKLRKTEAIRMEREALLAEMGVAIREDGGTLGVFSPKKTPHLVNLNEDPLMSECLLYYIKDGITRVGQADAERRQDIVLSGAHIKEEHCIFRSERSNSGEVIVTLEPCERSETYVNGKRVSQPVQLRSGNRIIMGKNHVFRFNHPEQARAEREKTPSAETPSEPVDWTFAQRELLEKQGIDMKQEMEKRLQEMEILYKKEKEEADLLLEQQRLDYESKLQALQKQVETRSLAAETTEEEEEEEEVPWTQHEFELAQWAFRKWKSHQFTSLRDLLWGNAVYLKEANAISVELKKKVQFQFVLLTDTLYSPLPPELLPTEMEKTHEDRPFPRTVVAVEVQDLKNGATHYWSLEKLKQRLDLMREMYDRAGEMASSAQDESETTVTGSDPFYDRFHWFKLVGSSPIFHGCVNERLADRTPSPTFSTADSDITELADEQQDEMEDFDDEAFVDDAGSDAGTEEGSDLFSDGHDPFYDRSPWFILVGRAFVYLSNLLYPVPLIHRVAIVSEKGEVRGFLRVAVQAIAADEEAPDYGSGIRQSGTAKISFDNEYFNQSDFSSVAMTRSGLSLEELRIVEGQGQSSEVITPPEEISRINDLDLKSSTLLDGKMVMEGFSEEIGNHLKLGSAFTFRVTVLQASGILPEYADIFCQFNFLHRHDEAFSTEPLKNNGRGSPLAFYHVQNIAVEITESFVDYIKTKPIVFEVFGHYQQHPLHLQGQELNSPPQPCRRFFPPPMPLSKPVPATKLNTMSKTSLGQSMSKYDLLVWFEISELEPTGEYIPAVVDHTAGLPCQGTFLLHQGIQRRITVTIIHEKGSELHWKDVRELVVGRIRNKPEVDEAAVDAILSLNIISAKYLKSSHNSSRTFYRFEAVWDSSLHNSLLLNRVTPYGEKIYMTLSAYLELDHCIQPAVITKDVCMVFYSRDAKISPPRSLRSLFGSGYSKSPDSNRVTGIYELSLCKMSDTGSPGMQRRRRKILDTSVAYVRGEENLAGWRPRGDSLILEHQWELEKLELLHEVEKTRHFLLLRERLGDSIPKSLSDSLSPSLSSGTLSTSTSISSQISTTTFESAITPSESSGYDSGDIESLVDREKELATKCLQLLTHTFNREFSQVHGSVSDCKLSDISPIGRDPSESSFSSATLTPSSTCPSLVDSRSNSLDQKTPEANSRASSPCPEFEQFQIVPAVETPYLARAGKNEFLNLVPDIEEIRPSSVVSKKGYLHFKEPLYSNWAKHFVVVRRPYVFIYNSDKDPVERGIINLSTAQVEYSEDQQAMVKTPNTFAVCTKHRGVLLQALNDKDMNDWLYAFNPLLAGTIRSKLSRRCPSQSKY
Sequence of UniProt Q7L2J0 (Q7L2J0 whole entry, looked up): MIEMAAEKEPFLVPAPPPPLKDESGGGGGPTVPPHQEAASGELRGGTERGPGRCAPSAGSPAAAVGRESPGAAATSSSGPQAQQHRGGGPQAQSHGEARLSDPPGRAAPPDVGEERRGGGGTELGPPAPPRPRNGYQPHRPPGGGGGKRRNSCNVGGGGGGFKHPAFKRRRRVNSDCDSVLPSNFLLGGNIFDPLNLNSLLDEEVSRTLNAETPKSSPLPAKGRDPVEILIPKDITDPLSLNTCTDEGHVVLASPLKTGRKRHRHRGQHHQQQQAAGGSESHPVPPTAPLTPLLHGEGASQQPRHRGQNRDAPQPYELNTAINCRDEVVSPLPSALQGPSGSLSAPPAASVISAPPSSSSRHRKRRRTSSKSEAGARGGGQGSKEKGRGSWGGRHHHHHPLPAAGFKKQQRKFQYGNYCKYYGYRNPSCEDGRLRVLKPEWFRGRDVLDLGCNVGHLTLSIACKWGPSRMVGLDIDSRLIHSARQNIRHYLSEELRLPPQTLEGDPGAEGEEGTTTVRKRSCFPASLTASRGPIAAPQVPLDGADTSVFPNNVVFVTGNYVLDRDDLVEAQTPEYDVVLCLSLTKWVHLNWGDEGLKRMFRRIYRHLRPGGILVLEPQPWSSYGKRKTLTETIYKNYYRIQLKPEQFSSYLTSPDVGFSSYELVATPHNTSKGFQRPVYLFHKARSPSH
Sequence of UniProt O43766 (O43766 whole entry, looked up): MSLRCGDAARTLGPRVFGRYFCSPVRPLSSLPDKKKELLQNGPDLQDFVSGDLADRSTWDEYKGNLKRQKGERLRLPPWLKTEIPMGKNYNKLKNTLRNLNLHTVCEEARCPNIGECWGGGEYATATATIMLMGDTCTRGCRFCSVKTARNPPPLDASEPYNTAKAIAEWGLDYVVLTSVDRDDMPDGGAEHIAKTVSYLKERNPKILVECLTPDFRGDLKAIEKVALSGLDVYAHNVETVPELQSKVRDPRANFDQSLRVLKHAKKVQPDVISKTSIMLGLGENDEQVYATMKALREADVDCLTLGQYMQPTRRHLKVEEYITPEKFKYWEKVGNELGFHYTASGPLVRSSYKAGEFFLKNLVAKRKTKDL
Sequence of UniProt Q14974 (Q14974 whole entry, looked up): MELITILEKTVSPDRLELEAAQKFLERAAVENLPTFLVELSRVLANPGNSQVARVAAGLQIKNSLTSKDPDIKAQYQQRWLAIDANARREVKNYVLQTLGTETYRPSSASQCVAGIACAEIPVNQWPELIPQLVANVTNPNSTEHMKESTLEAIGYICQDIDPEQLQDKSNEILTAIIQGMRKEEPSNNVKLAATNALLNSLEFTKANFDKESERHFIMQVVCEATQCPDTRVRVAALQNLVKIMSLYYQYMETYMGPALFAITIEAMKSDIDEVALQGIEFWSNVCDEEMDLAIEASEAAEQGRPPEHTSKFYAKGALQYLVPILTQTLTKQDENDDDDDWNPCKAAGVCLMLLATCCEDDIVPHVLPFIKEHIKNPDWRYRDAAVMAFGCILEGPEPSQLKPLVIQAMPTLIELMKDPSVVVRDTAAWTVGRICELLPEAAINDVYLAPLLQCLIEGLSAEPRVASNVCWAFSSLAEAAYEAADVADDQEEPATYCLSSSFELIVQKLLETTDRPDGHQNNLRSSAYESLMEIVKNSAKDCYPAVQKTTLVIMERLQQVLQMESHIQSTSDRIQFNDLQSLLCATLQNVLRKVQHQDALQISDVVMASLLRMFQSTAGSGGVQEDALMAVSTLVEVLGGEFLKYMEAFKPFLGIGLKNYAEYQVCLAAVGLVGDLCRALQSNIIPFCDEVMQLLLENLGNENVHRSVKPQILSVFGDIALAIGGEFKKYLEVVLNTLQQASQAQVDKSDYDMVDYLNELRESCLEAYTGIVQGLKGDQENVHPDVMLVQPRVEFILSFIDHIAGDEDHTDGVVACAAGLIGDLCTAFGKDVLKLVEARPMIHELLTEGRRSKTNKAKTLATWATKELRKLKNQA
Sequence of UniProt P01116 (P01116 whole entry, looked up): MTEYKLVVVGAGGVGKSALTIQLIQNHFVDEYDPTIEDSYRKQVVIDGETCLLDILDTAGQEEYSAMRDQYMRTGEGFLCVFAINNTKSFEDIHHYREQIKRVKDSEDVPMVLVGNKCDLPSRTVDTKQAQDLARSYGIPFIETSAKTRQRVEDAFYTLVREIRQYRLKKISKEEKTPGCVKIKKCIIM
Sequence of UniProt Q5XKP0 (Q5XKP0 whole entry, looked up): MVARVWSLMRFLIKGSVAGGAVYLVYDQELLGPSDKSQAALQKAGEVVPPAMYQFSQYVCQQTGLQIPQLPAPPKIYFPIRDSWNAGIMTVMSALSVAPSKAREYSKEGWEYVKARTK
Sequence of UniProt Q07820 (Q07820 whole entry, looked up): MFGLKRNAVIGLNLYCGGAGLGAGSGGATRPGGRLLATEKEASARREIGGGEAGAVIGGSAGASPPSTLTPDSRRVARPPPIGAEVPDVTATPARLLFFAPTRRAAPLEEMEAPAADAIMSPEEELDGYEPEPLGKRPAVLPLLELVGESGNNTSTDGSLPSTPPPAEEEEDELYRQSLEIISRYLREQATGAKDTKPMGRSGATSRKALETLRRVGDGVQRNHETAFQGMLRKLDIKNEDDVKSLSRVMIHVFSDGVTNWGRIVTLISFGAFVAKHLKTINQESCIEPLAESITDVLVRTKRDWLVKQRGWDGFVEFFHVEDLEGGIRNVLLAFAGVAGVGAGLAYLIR
Sequence of UniProt O14880 (O14880 whole entry, looked up): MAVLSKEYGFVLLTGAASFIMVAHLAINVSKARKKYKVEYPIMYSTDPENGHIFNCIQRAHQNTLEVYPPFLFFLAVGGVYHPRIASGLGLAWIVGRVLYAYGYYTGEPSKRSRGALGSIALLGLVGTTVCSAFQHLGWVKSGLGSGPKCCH

| Target | log2 fold change |
| --- | --- |
| KRAS isoform 2 (UniProt P01116) | 0.061 (inactive) |
| LEMD3 (UniProt Q9Y2U8) | -0.116 (inactive) |
| LIMD1 (UniProt Q9UGP4) | -0.029 (inactive) |
| LMF2 (UniProt Q9BU23) | -0.089 (inactive) |
| IPO13 (UniProt O94829) | -0.112 (inactive) |
| LNPEP (UniProt Q9UIQ6) | 0.019 (inactive) |
| MAGOHB (UniProt Q96A72) | -0.132 (inactive) |
| MAP3K7 (UniProt O43318) | -0.086 (inactive) |
| KPNB1 (UniProt Q14974) | -0.037 (inactive) |
| MAPK12 (UniProt P53778) | 0.014 (inactive) |
| MEPCE (UniProt Q7L2J0) | -0.004 (inactive) |
| ILF2 (UniProt Q12905) | 0.109 (inactive) |
| MAPKAPK3 (UniProt Q16644) | -0.052 (inactive) |
| MCL1 (UniProt Q07820) | -0.039 (inactive) |
| MDN1 (UniProt Q9NU22) | -0.058 (inactive) |
| MAP3K4 isoform 2 (UniProt Q9Y6R4) | -0.025 (inactive) |
| MAP2K2 (UniProt P36507) | -0.003 (inactive) |
| KCTD2 (UniProt Q14681) | -0.119 (inactive) |
| MARK3 (UniProt P27448) | -0.113 (inactive) |
| LUC7L2 (UniProt Q9Y383) | -0.133 (inactive) |

| Target | log2 fold change |
| --- | --- |
| LMNB1 (UniProt P20700) | -0.018 (inactive) |
| MICOS13 (UniProt Q5XKP0) | 0.029 (inactive) |
| IMMT isoform 2 (UniProt Q16891) | -0.066 (inactive) |
| KEAP1 (UniProt Q14145) | -0.034 (inactive) |
| MAGI1 (UniProt Q96QZ7) | -0.022 (inactive) |
| MGST3 (UniProt O14880) | 0.009 (inactive) |
| MICU1 isoform 3 (UniProt Q9BPX6) | 0.039 (inactive) |
| MAP4 (UniProt E7EVA0) | 0.105 (inactive) |
| LNPK (UniProt Q9C0E8) | 0.014 (inactive) |
| KIF1B isoform 4 (UniProt O60333) | -0.03 (inactive) |
| LIAS (UniProt O43766) | -0.016 (inactive) |
| MAPK8 isoform 3 (UniProt P45983) | -0.05 (inactive) |
| MFGE8 (UniProt Q08431) | 0.125 (inactive) |
| KHDC4 (UniProt Q7Z7F0) | -0.034 (inactive) |
| LUC7L3 (UniProt O95232) | -0.076 (inactive) |
| LTN1 isoform 3 (UniProt O94822) | -0.09 (inactive) |
| LPCAT3 (UniProt Q6P1A2) | -0.229 (inactive) |
| LMBRD2 (UniProt Q68DH5) | -0.025 (inactive) |
| KPNA6 (UniProt O60684) | -0.002 (inactive) |
